Measured values reported in PubChem BioAssay AID1159580 (chemical genetic matrix, 2015).
Out of some 5,500 compounds screened, about 2,000 (36%) were called active. Another 18% or so got no clear call; they are omitted. Cut-off read from the data, not from the text of the source: active = normalized growth mostly below about 0.91 (no sharp cut-off); inconclusive = no clear call, values can overlap the other calls; inactive = mostly above about 0.92. Some of the results follow.

Assay: chemical genetic growth profiling, strain panel (AID 1159580);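 note: tested at 20 µM; growth read once vehicle control cultures reached saturation at 30 °C; 1 = growth at the plate median or of vehicle wells; lower values mean less growth of the strain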
Conditions: S. cerevisiae deletion strains, growth OD

Measured: normalized growth

CNC(=O)Oc1cccc2c1OC(C)(C)O2
inactive: locus YAL013W, strain DEP1, active compounds read low 1.01 | locus YAL021C, strain ccr4, active compounds read low 0.991 | locus YAL026C, strain drs2, active compounds read low 1 | locus YAL030W, strain snc1, active compounds read low 1.01 | locus YBL061C, strain skt5, active compounds read low 1 | locus YBR009C, strain hhf1, active compounds read low 1 | locus YBR021W, strain FUR4, active compounds read low 1.03 | locus YBR023C, strain chs3, active compounds read low 1 | locus YBR171W, strain sec66, active compounds read low 1.01 | locus YBR229C, strain ROT2, active compounds read low 1.02 | locus YBR231C, strain swc5, active compounds read low 1 | locus YBR279W, strain paf1, active compounds read low 0.994 | locus YCL011C, strain gbp2, active compounds read low 1 | locus YCL016C, strain dcc1, active compounds read low 1 | locus YCL029C, strain bik1, active compounds read low 0.999 | locus YCL061C, strain MRC1, active compounds read low 0.998 | locus YCL069W, strain vba3, active compounds read low 0.998 | locus YCR088W, strain abp1, active compounds read low 1 | locus YDL005C, strain med2, active compounds read low 0.996 | locus YDL035C, strain GPR1, active compounds read low 1.02 | locus YDL040C, strain nat1, active compounds read low 1 | locus YDL074C, strain BRE1, active compounds read low 1.07 | locus YDL101C, strain DUN1, active compounds read low 1.03 | locus YDL134C, strain PPH21, active compounds read low 1.02 | locus YDL185W, strain tfp1, active compounds read low 0.995 | locus YDL192W, strain arf1, active compounds read low 0.993 | locus YDR001C, strain nth1, active compounds read low 1 | locus YDR069C, strain doa4, active compounds read low 1 | locus YDR101C, strain arx1, active compounds read low 0.989 | locus YDR137W, strain rgp1, active compounds read low 1.05 | locus YDR150W, strain NUM1, active compounds read low 1.02 | locus YDR159W, strain sac3, active compounds read low 0.988 | locus YDR162C, strain NBP2, active compounds read low 1.02 | locus YDR195W, strain ref2 0.967 | locus YDR297W, strain sur2, active compounds read low 0.997 | locus YDR318W, strain mcm21, active compounds read low 0.996 | locus YDR334W, strain swr1, active compounds read low 1.01 | locus YDR335W, strain msn5, active compounds read low 0.995 | locus YDR388W, active compounds read low 0.996 | locus YDR392W, strain spt3, active compounds read low 0.814 | locus YDR502C, strain sam2, active compounds read low 0.997 | locus YEL003W, strain gim4, active compounds read low 0.999 | locus YEL037C, strain rad23, active compounds read low 0.998 | locus YEL061C, strain CIN8 (second series), active compounds read low 1.01 | locus YEL061C, strain CIN8, active compounds read low 1.01 | locus YER015W, strain faa2, active compounds read low 1 | locus YER016W, strain bim1, active compounds read low 0.998 | locus YER110C, active compounds read low 1 | locus YER111C, strain swi4, active compounds read low 0.992 | locus YER155C, strain BEM2 (second series), active compounds read low 0.998 | locus YER155C, strain BEM2, active compounds read low 1.02 | locus YER167W, strain BCK2, active compounds read low 1.01 | locus YFR010W, strain ubp6, active compounds read low 0.987 | locus YGL078C, strain dbp3, active compounds read low 0.99 | locus YGL086W, strain mad1, active compounds read low 0.996 | locus YGL167C, strain pmr1, active compounds read low 1 | locus YGL173C, strain kem1, active compounds read low 1 | locus YGL227W, strain vid30, active compounds read low 0.999 | locus YGL240W, strain doc1, active compounds read low 0.986 | locus YGL248W, strain PDE1, active compounds read low 1.01 | locus YGL253W, strain hxk2, active compounds read low 1 | locus YGR078C, strain PAC10, active compounds read low 1.02 | locus YGR135W, strain pre9, active compounds read low 0.999 | locus YGR229C, strain SMI1, active compounds read low 1.03 | locus YGR252W, strain gcn5, active compounds read low 0.941 | locus YHR013C, strain ard1, active compounds read low 0.946 | locus YHR027C, strain rpn1, active compounds read low 1.01 | locus YHR030C, strain SLT2, active compounds read low 1.02 | locus YHR079C, strain IRE1 (second series), active compounds read low 0.99 | locus YHR094C, strain hxt1, active compounds read low 0.995 | locus YHR129C, strain ARP1, active compounds read low 1.02 | locus YHR142W, strain chs7, active compounds read low 1 | locus YHR200W, strain rpn10, active compounds read low 0.995 | locus YIL066C, strain RNR3, active compounds read low 1.02 | locus YIL073C, strain SPO22, active compounds read low 0.954 | locus YIL125W, strain kgd1, active compounds read low 1 | locus YIR030C, strain dcg1, active compounds read low 0.995 | locus YJL092W, strain hpr5, active compounds read low 1 | locus YJL095W, strain BCK1 (second series), active compounds read low 0.997 | locus YJL095W, strain BCK1, active compounds read low 1.04 | locus YJL115W, strain asf1, active compounds read low 0.997 | locus YJL129C, strain trk1, active compounds read low 1.02 | locus YJL134W, strain LCB3, active compounds read low 1.02 | locus YJL154C, strain vps35, active compounds read low 1 | locus YJL164C, strain tpk1, active compounds read low 0.991 | locus YJL166W, strain qcr8, active compounds read low 0.992 | locus YJL168C, strain set2, active compounds read low 0.991 | locus YJL187C, strain SWE1 (second series), active compounds read low 1.01 | locus YJL187C, strain SWE1, active compounds read low 1.01
